Measured values reported in the supplement of paper PMC10646978.
± gives the standard deviation.

Assays:
Conditions in all cases: modulator concentration 10 µM
[1] = tested on: RAW-Dual (murine macrophage reporter line); assay: NF-kB reporter (SEAP) activity fold change vs agonist alone; higher = enhanced NF-kB activity
In short: (§1)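 Overnight stimulation with a PRR agonist followed pre-incubation for 1 hour at 37 °C with compound at 10 μM final. This was done in RAW-Dual murine macrophage reporter cells seeded at 50 000 per well in 384-well plates. NF-κB (SEAP, QUANTI-Blue absorbance at 620 nm) and IRF (Lucia luciferase, QUANTI-Luc luminescence) were read from the supernatant. Each reporter's fold change relative to the mean agonist-only control on the same plate was averaged over replicate plates.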

[2] = tested on: RAW-Dual (murine macrophage reporter line); assay: IRF reporter (Lucia luciferase) activity fold change vs agonist alone; higher = enhanced IRF activity
In short: as §1

[3] = tested on: RAW-Dual (murine macrophage reporter line); assay: viability score (confluency relative to resting cells, overnight) (fraction); higher = more viable, active = viable (0.7 or more)
In short: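 RAW-Dual macrophages in 384-well plates were incubated overnight with compound, final concentration 10 μM. Confluency images from IncuCyte were processed in IncuCyte software into two masks covering all imaged wells. The viability score is each well's confluency relative to resting cells, and a compound met the cutoff when both masks exceeded 70% of resting cells.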

[4] = agonist: CpG ODN 1826 0.5 ug/mL

SMILES	NF-kB reporter [1, 4]	NF-kB reporter ([1]; agonist: LPS 0.1 ug/mL)	NF-kB reporter ([1]; agonist: MPLA […])	IRF reporter ([2]; agonist: 3'3'-cGAMP 10 ug/mL)	IRF reporter ([2]; agonist: LPS 0.1 ug/mL)	IRF reporter ([2]; agonist: MPLA […])	viability score [3]
O=C(O[C@H]1C[C@H]2CC3C[C@@H](C1)N2CC3=O)c1c[nH]c2ccccc12	0.524 ± 0.055	0.598 ± 0.1	0.693 ± 0.03	0.92 ± 0.051	0.909 ± 0.03	0.912 ± 0.084	0.998 (active)
CNC(=O)c1cccc(-c2noc(C3CN(C(=O)NC4CCCCC4)C3)n2)c1	1.06 ± 0.053	1.11 ± 0.11	1.03 ± 0.091	1.06 ± 0.065	1.21 ± 0.1	1.17 ± 0.13	1 (active)
COc1ccc(C(=O)C=Cc2cc(OC)c(OC)c(OC)c2)c(O)c1	1.63 ± 0.13	0.199 ± 0.018	0.273 ± 0.026	0.148 ± 0.014	0.0569 ± 0.019	0.0398 ± 0.015	0.794 (active)
Cc1cnc2c(c1N1CCC(Cc3ccccc3)CC1)c(=O)n(C)c(=O)n2C	0.97 ± 0.06	1.08 ± 0.084	0.996 ± 0.051	1.06 ± 0.044	1.01 ± 0.088	1.07 ± 0.26	0.999 (active)
CCOC(=O)c1cnn(CCOc2ccccc2)c1N	1.05 ± 0.081	0.851 ± 0.079	1.02 ± 0.11	0.975 ± 0.052	1.22 ± 0.13	1.31 ± 0.2	1 (active)
COc1ccc(C(=O)Oc2ccc(-c3ccc(C)cc3)cc2)cc1OC	0.744 ± 0.058	0.892 ± 0.042	1 ± 0.09	0.957 ± 0.069	1.22 ± 0.09	1.27 ± 0.15	0.996 (active)
COc1cc2c(cc1OC)C(=O)C(CC1CCN(Cc3ccccc3)CC1)C2 (configuration not stated)	0.586 ± 0.14	0.954 ± 0.058	1.05 ± 0.066	0.797 ± 0.027	0.813 ± 0.096	0.897 ± 0.11	0.99 (active)
CN(C)c1nc(CNS(C)(=O)=O)nc(N2CCOCC2)n1	0.908 ± 0.047	0.916 ± 0.091	1.02 ± 0.071	1.08 ± 0.049	1.07 ± 0.18	1.14 ± 0.38	1.02 (active)
Cc1ccc(C2(c3ccc(C)cc3)CC2C(=O)Nc2ccccc2)cc1 (configuration not stated)	0.728 ± 0.079	0.905 ± 0.12	1.51 ± 0.071	0.541 ± 0.031	0.835 ± 0.12	0.654 ± 0.12	0.992 (active)
O=C(O)CCCN1CCC(O[C@@H](c2ccc(Cl)cc2)c2ccccn2)CC1.O=S(=O)(O)c1ccccc1	1.37 ± 0.19	1.24 ± 0.3	0.988 ± 0.059	0.995 ± 0.046	1.18 ± 0.26	1.09 ± 0.1	0.985 (active)
O=S(=O)(N=Cc1c(O)ccc2ccccc12)c1cccs1	1.05 ± 0.23	1 ± 0.079	0.876 ± 0.12	0.74 ± 0.022	0.988 ± 0.15	0.992 ± 0.2	0.999 (active)
CCCCCCc1cc2cc(-c3nc(-c4ccc(Oc5ccccc5)cc4)cs3)c(=O)oc2cc1O	0.962 ± 0.096	1.04 ± 0.085	0.946 ± 0.068	0.873 ± 0.024	1.42 ± 0.22	1.12 ± 0.29	1.01 (active)
C1=C(c2ccccc2)Nc2nnnn2C1c1ccccc1 (configuration not stated)	0.951 ± 0.076	0.945 ± 0.077	0.996 ± 0.097	0.949 ± 0.087	1.34 ± 0.28	1.46 ± 0.36	1.01 (active)
Cc1cc(=O)n(-c2ccccc2)n1C	0.98 ± 0.18	1.02 ± 0.08	0.99 ± 0.095	1.02 ± 0.033	1.27 ± 0.18	1.22 ± 0.14	0.995 (active)
c1ccc(CCn2c3ccccc3c3nnc(SCCN4CCOCC4)nc32)cc1	0.859 ± 0.067	0.912 ± 0.11	1.01 ± 0.091	0.697 ± 0.042	1.2 ± 0.13	1.33 ± 0.18	1.01 (active)
N#Cc1nc(-c2ccc(COc3ccccc3)o2)oc1N1CCc2ccccc2C1	0.987 ± 0.049	1.13 ± 0.089	0.896 ± 0.05	0.964 ± 0.078	1 ± 0.16	0.989 ± 0.38	1.01 (active)
COc1ccc(S(=O)(=O)N(CC(=O)Nc2ccccc2Br)c2ccc(C)cc2)cc1OC	0.735 ± 0.067	0.773 ± 0.076	0.864 ± 0.041	0.858 ± 0.086	1.04 ± 0.11	1.1 ± 0.17	1 (active)
Cc1ccc(OCCCOc2cccc3cccnc23)c(Cl)c1	0.808 ± 0.076	1.02 ± 0.056	0.877 ± 0.057	0.947 ± 0.077	1.32 ± 0.14	1.05 ± 0.076	1.01 (active)

SMILES	NF-kB reporter [1, 4]	NF-kB reporter ([1]; agonist: LPS 0.1 ug/mL)	NF-kB reporter ([1]; agonist: MPLA […])	IRF reporter ([2]; agonist: 3'3'-cGAMP 10 ug/mL)	IRF reporter ([2]; agonist: LPS 0.1 ug/mL)	IRF reporter ([2]; agonist: MPLA […])	viability score [3]
CCS(=O)(=O)c1ccc(-c2cccc(NC(=O)CC3CCCC3)c2)nn1	1.19 ± 0.099	0.932 ± 0.073	1.01 ± 0.029	0.905 ± 0.033	0.973 ± 0.056	0.926 ± 0.13	0.999 (active)
Cc1sccc1-c1csc(Nc2cccnc2)n1.Cl	0.603 ± 0.028	0.918 ± 0.075	1.16 ± 0.21	0.6 ± 0.029	1.19 ± 0.23	1.62 ± 0.53	0.902 (active)
CN(C)CCC=C1c2ccccc2COc2ccccc21.Cl	0.758 ± 0.18	1.01 ± 0.054	1.06 ± 0.067	0.576 ± 0.031	1.22 ± 0.21	1.17 ± 0.2	0.978 (active)
CCC(O)=C(C#N)c1nc2ccccc2n1C	1.12 ± 0.12	0.938 ± 0.061	1.18 ± 0.064	0.792 ± 0.033	1.02 ± 0.07	1.37 ± 0.15	0.995 (active)
COC(=O)CNC(c1ccccc1)c1cc(Br)ccc1NC(=O)c1ccccc1Br (configuration not stated)	0.826 ± 0.07	0.777 ± 0.041	1.52 ± 0.053	0.632 ± 0.035	1.1 ± 0.14	1.52 ± 0.22	0.988 (active)
CNCCc1ccccn1.Cl.Cl	1.19 ± 0.36	0.956 ± 0.18	0.964 ± 0.08	0.946 ± 0.05	1.01 ± 0.31	1 ± 0.13	0.997 (active)
COc1cc(NC(=O)NCc2nc(C)cc(N3CCOCC3)n2)cc(OC)c1	1.33 ± 0.32	1.04 ± 0.053	1.07 ± 0.11	0.886 ± 0.031	1.15 ± 0.14	1.09 ± 0.11	0.982 (active)
O=C(NCC1(O)CCc2ccccc2C1)Nc1ccccc1C(F)(F)F (configuration not stated)	0.914 ± 0.18	1.02 ± 0.11	1.18 ± 0.074	0.973 ± 0.05	1.17 ± 0.2	1.31 ± 0.42	0.908 (active)
CCOC(=O)C(CCc1ccccc1)NC(C)C(=O)N1Cc2ccccc2CC1C(=O)O.Cl (configuration not stated)	1.27 ± 0.31	1.05 ± 0.057	0.977 ± 0.072	0.955 ± 0.046	1.22 ± 0.14	1.3 ± 0.13	0.997 (active)
NC(=O)c1ncn([C@@H]2O[C@H](CO)[C@@H](O)[C@H]2O)c1O	0.723 ± 0.23	1.08 ± 0.069	0.898 ± 0.05	1.02 ± 0.085	1.04 ± 0.086	1.16 ± 0.094	0.998 (active)
N=C(N)Nc1ccc(Cl)cc1	1.02 ± 0.1	1.05 ± 0.067	0.961 ± 0.042	0.984 ± 0.08	0.986 ± 0.058	0.885 ± 0.099	0.991 (active)
Br.O=S(=O)(c1ccc(-c2csc(Nc3ccc(Cl)cc3)n2)cc1)N1CCOCC1	0.997 ± 0.09	1.09 ± 0.071	1.09 ± 0.038	0.907 ± 0.17	1.11 ± 0.046	1.06 ± 0.1	0.995 (active)
Cc1cc2nc(SCc3cc4c(cc3Cl)OCO4)[nH]c2cc1C	0.749 ± 0.065	0.976 ± 0.047	0.91 ± 0.094	0.636 ± 0.042	1.2 ± 0.083	1.25 ± 0.12	1.01 (active)
O=C(O)CCc1nc(-c2ccccc2)c(-c2ccccc2)o1	1.05 ± 0.079	0.998 ± 0.066	1.03 ± 0.023	0.931 ± 0.055	0.976 ± 0.12	1.03 ± 0.15	0.991 (active)
COc1ccc(C(=O)Nc2sc3c(c2C(N)=O)CCC(C)C3)c(OC)c1 (configuration not stated)	1.09 ± 0.11	1.08 ± 0.067	0.947 ± 0.058	0.907 ± 0.068	1.5 ± 0.2	1.22 ± 0.11	1.01 (active)
O=C(CSc1nc[nH]n1)NC(c1ccccc1)c1ccccc1	0.77 ± 0.077	0.86 ± 0.053	1.01 ± 0.088	0.51 ± 0.033	1.33 ± 0.096	1.62 ± 0.17	1.01 (active)
Nc1ncn([C@@H]2O[C@H](CO)[C@@H](O)[C@H]2O)c(=O)n1	1.55 ± 0.066	0.569 ± 0.045	1.99 ± 0.16	0.549 ± 0.035	0.433 ± 0.049	0.502 ± 0.1	0.745 (active)
O=C(C=Cc1ccco1)Nc1ccc(C(=O)O)cc1NC(=O)C=Cc1ccco1	0.691 ± 0.069	1.11 ± 0.061	0.932 ± 0.056	0.884 ± 0.028	1.27 ± 0.19	0.976 ± 0.27	1.02 (active)
